Test results: PubChem BioAssay (Tox21)
Inconclusive results are not listed. The source made the active and inactive calls. Unless noted, the call rests on the fitted dose curve; in most records, active means well fitted curve in the direction sought with a large enough effect in the repeat runs; inconclusive means weak or mixed curves; inactive means no such curve, though single readings can be large; an effect the other way counts as inactive or inconclusive.

How the values were obtained:
[1] = qHTS assay to identify small molecule agonists of the hypoxia (HIF-1) signaling pathway - cell viability counter screen (AID 1224844; calls by dose curve; further: nearly all actives have a fitted effect of over 50% in size)
Outline: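 Cytotoxicity measured by CellTiter-Glo ATP luminescence in the wells also read for beta-lactamase signal. Cells were HRE-bla ME-180 (2,000/well, 0.5% dialyzed FBS), exposed to compounds for 17 h at 37C.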

[2] = qHTS assay to identify small molecule agonists of H2AX (AID 1224845; active means well fitted activation curve with a large enough effect in the signal ratio in the repeat runs, not every such curve was filed as active; the % refers to the signal ratio)
Outline: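 Wild-type CHO-K1 cells, plated overnight, exposed 3hr at 37C to 15 concentrations (0.76% DMSO final). Lysed, then HTRF anti-pH2AX (S139) cryptate and anti-H2AX-d2 antibodies, 24 hr room temperature; 665/620 nm emission read.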

[3] = qHTS assay to identify small molecule agonists of the hypoxia (HIF-1) signaling pathway (AID 1224846; active means well fitted activation curve with a large enough effect in the signal ratio in the repeat runs, not every such curve was filed as active; the % refers to the signal ratio)
Outline: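 Compounds added to ME-180 cells carrying hypoxia-response-element beta-lactamase reporter (0.5% dialyzed FBS, 5 h preplating), 17 h at 37C; agonist activity detected by CCF4-AM B/G FRET read-out.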

[4] = qHTS assay to identify small molecule agonists of H2AX - cell viability counter screen (AID 1224847; calls by dose curve; further: top concentration of the series differs between compounds; nearly all actives have a fitted effect of over 30% in size)
Outline: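 Wild-type CHO-K1 cells (10% FBS medium) were plated overnight at 37C, exposed to compounds at 15 concentrations for 3 hr at 37C (0.76% DMSO final), and viability was read as CellTiter-Glo luminescence after 30 min at room temperature.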

[5] = qHTS assay to identify small molecule antagonists of the estrogen related receptor (ERR) signaling pathway from Tox21 library (AID 1224848); further: nearly all actives have a fitted effect of over 50% in size
Outline: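 Compounds dissolved in DMSO are pin-transferred onto ERR reporter cells (2,000 per well) that have settled for 6 h at 37 C. Plates then incubate 18 h at 37 C before ONE-Glo luciferase reagent and a luminescence read 30 min later.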

[6] = qHTS assay to identify small molecule agonists of the estrogen related receptor (ERR) signaling pathway from Tox21 library (AID 1224849; calls by dose curve; further: nearly all actives have a fitted effect of over 15% in size); details: ERR reporter cell line, ONE-Glo luciferase, 18 h; at 92.4 µM (top of the series) unless noted
Outline: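 Luminescent agonist read-out (One-Glo, 30-minute room-temperature incubation) following 18-hour compound treatment at 37 C of the ERR cell line, which had been plated 6 hours before dosing.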

[7] = qHTS RealTime-Glo MT Cell Viability Assay in HEK293 cells - 32 hour (AID 1224868); further: top concentration of the series differs between compounds; nearly all actives have a fitted effect of over 50% in size
Outline: (§1)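 Viability tracked continuously by luminescence as live cells reduce a prosubstrate for NanoLuc; HEK293 cells preincubated 5 h, compound-treated at 37 C, and read at 0, 8, 16, 24, 32 and 40 h.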

[8] = A CellTox Green Cytotoxicity Assay to monitor cytotoxicity in HEK293 cells - 0 hour (AID 1224869); further: nearly all actives have a fitted effect of over 50% in size
Outline: (§2)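 Fluorescence from a DNA-binding dye excluded by viable cells was measured repeatedly in the same HEK293 wells (600 cells/well) during continuous compound exposure at 37 C. Each assay gives one read point: 0, 8, 16, 24, 32 or 40 h.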

[9] = qHTS RealTime-Glo MT Cell Viability Assay in HepG2 cells - 40 hour (AID 1224870); further: nearly all actives have a fitted effect of over 50% in size
Outline: (§3)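 HepG2 cells (600/well) mixed with RealTime-Glo MT reagent, settled 5 h at 37 C/5% CO2 before compound addition. Nonlytic NanoLuc luminescence from viable-cell prosubstrate reduction read repeatedly during 40 h treatment at 37 C.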

[10] = A CellTox Green Cytotoxicity Assay to monitor cytotoxicity in HEK293 cells - 40 hour (AID 1224871); further: nearly all actives have a fitted effect of over 45% in size
Outline: as §2

[11] = qHTS RealTime-Glo MT Cell Viability Assay in HEK293 cells - 16 hour (AID 1224872)
Outline: as §1

[12] = qHTS RealTime-Glo MT Cell Viability Assay in HepG2 cells - 8 hour (AID 1224873); further: nearly all actives have a fitted effect of over 55% in size
Outline: as §3

[13] = qHTS RealTime-Glo MT Cell Viability Assay in HEK293 cells - 40 hour (AID 1224874); details: RealTime-Glo luminescence; max response: hits give low values; further: nearly all actives have a fitted effect of over 50% in size
Outline: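 Luminescence, which tracks viable cell number through reduction of the prosubstrate to a NanoLuc substrate, was read over continuous 37 C culture. Cells (600/well) were premixed with reagent and rested 5 h before 23 nL of compound in DMSO was pinned.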

[14] = A CellTox Green Cytotoxicity Assay to monitor cytotoxicity in HEK293 cells - 24 hour (AID 1224875); further: nearly all actives have a fitted effect of over 45% in size
Outline: as §2

[15] = A CellTox Green Cytotoxicity Assay to monitor cytotoxicity in HepG2 cells - 16 hour (AID 1224876); further: nearly all actives have a fitted effect of over 45% in size
Outline: (§4)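 Real-time cytotoxicity: fluorescence of a cell-impermeant cyanine dye binding DNA of dead HepG2 cells, measured repeatedly (0–40 h) during compound exposure at 37 C. Cells seeded 600/well with reagent, dosed after 5 h.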

[16] = qHTS RealTime-Glo MT Cell Viability Assay in HepG2 cells - 32 hour (AID 1224877); further: nearly all actives have a fitted effect of over 55% in size
Outline: (§5)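 Viability was tracked continuously by NanoLuc luminescence from prosubstrate reduced by living HepG2 cells, at successive time points over 40 h of compound exposure. Cells with reagent were preincubated 5 h at 37 °C before compound addition.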

[17] = A CellTox Green Cytotoxicity Assay to monitor cytotoxicity in HepG2 cells - 24 hour (AID 1224878); further: nearly all actives have a fitted effect of over 45% in size
Outline: as §4

[18] = A CellTox Green Cytotoxicity Assay to monitor cytotoxicity in HepG2 cells - 40 hour (AID 1224879); further: nearly all actives have a fitted effect of over 40% in size
Outline: as §4

[19] = qHTS RealTime-Glo MT Cell Viability Assay in HepG2 cells - 24 hour (AID 1224867); further: nearly all actives have a fitted effect of over 50% in size
Outline: as §5
On the % scale 0 is the no-effect control and ±100 the full control effect.

C=C(C)C(=O)OCc1ccccc1
inactive: outcome [1] | outcome [2] | outcome [3] | Potency [4] | Potency [5] | activity change, positive = activation [6] 1.9% | Potency [7] | outcome [8] | outcome [9] | Potency [10] | Potency [11] | outcome [12] | max response [13] -7.63% | outcome [14] | outcome [15] | outcome [16] | outcome [17] | Potency [18]

O=C1c2ccccc2C(=O)N1CCl
inactive: outcome [1] | outcome [2] | outcome [3] | Potency [5] | activity change, positive = activation [6] 0.282% | outcome [19] | Potency [7] | outcome [8] | outcome [9] | Potency [10] | Potency [11] | outcome [12] | max response [13] 1.28% | outcome [14] | outcome [15] | outcome [16] | Potency [18]

CC(C)CCCCOC(=O)c1ccccc1C(=O)OCCCCC(C)C
inactive: outcome [1] | outcome [2] | outcome [3] | Potency [4] | Potency [5] | activity change, positive = activation [6] -6.44% | Potency [7] | outcome [8] | outcome [9] | Potency [10] | Potency [11] | outcome [12] | max response [13] -1.41% | outcome [14] | outcome [15] | outcome [16] | Potency [18]

NCCS
inactive: outcome [2] | Potency [4] | Potency [5] | activity change, positive = activation [6] -2.88% [at 42.5 µM] | Potency [7] | outcome [8] | Potency [11] | outcome [12] | max response [13] 7.37% | outcome [14] | outcome [15] | outcome [16] | outcome [17] | Potency [18]

Nc1ccc2cc(S(=O)(=O)O)cc(O)c2c1
inactive: outcome [1] | outcome [3] | Potency [4] | Potency [5] | activity change, positive = activation [6] 1.3% | Potency [7] | outcome [8] | outcome [9] | Potency [10] | Potency [11] | outcome [12] | max response [13] 0.478% | outcome [14] | outcome [15] | outcome [16] | outcome [17] | Potency [18]

CC(CC=O)CCCC(C)(C)O (configuration not stated)
inactive: outcome [1] | outcome [2] | outcome [3] | Potency [4] | Potency [5] | outcome [19] | Potency [7] | outcome [8] | outcome [9] | Potency [10] | Potency [11] | outcome [12] | max response [13] 3.36% | outcome [14] | outcome [15] | outcome [17] | Potency [18]

Cc1cc(Cl)c(C)cc1Cl
inactive: outcome [1] | outcome [2] | outcome [3] | Potency [5] | activity change, positive = activation [6] -5.35% | outcome [19] | Potency [7] | outcome [8] | outcome [9] | Potency [10] | Potency [11] | outcome [12] | max response [13] 6.26% | outcome [14] | outcome [15] | outcome [16] | outcome [17] | Potency [18]

CCCCCCCCC(=O)Cl
inactive: outcome [1] | outcome [2] | outcome [3] | Potency [4] | Potency [5] | activity change, positive = activation [6] 0.757% | outcome [19] | Potency [7] | outcome [8] | outcome [9] | Potency [10] | Potency [11] | outcome [12] | max response [13] 10.1% | outcome [14] | outcome [15] | outcome [16] | Potency [18]

CN=C(NC#N)Nc1ccc(C2=NNC(=O)CC2C)cc1 (configuration not stated)
inactive: outcome [1] | outcome [2] | outcome [3] | Potency [4] | Potency [5] | activity change, positive = activation [6] 5.55% [at 42.5 µM] | Potency [7] | outcome [8] | outcome [9] | Potency [10] | Potency [11] | outcome [12] | max response [13] 11.7% | outcome [14] | outcome [15] | outcome [16] | Potency [18]

CCCOC(OCCC)OCCC
inactive: outcome [1] | outcome [2] | outcome [3] | Potency [4] | Potency [5] | activity change, positive = activation [6] 4.24% | outcome [19] | Potency [7] | outcome [8] | outcome [9] | Potency [11] | outcome [12] | max response [13] 6.14% | outcome [14] | outcome [15] | outcome [16] | outcome [17] | Potency [18]

O=S(=O)(O)c1cc(O)c2ccc(Nc3ccccc3)cc2c1
inactive: outcome [1] | outcome [3] | Potency [4] | outcome [19] | Potency [7] | outcome [8] | outcome [9] | Potency [10] | Potency [11] | outcome [12] | max response [13] 11.9% | outcome [14] | outcome [15] | outcome [16] | outcome [17] | Potency [18]
